# Gal4-VP16 FLuc – inhibits Gal4-VP16 luciferase reporter, ROR gamma counter-screen | Drosophila S2 Gal4-VP16 UAS-luciferase, luminescence, 20 h | Potency, µM (titrated, usually from 53.6 µM), inactives show top-dose activity, negative = inhibition, most hits filed as inhibitors | 3.5% of 310,000 active;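 note: Gal4-VP16 expression switched on by copper sulfate through the metallothionein promoter; nearly all actives have a fitted effect of over 50% in size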
# TDP1 cell noCPT – qHTS for Inhibitors of human tyrosyl-DNA phosphodiesterase 1 (TDP1): qHTS in cells in absence of CPT; 15% of 420,000 active; DT40 Tdp1-/- hTDP1 cells, no CPT, ATP luminescence, 48 h; AID 686978, 2013; Potency, µM (doses to about 46.2 µM), inactives show at the highest dose activity change, negative = growth inhibition, actives largely listed as inhibitors; note: nearly all actives have a fitted effect of over 55% in size
#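 Chicken DT40 Tdp1-/- cells stably complemented with human TDP1 were seeded at 400 cells/well with DMSO in place of 20 nM camptothecin. After compound pinning, cells grew at least 48 hr at 37 °C; viability read by CellTiter-Glo luminescence.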
# RORgamma inh – ROR gamma (mouse) transcription inhibition; Drosophila S2 Gal4-RORgamma UAS-luciferase reporter, 20 h; Potency, µM (titrated, usually from 53.6 µM), for the others: at the top dose activity change, negative = inhibition, hits mostly inhibitors; 5.4% of 310,000 active; AID 2551; note: nearly all actives have a fitted effect of over 60% in size
#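 Stable Schneider cell line, Gal4 DNA-binding domain fused to ROR gamma, UAS-luciferase. Cmpd 1 hr RT → CuSO4 700 uM final → 20 hr RT → luciferase reagent 10 min → luminescence.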
# DT40 TDP1 CPT – growth inhibition of DT40 Tdp1-/-;hTDP1 cells with camptothecin (screen for TDP1 inhibitors); chicken DT40 Tdp1-/-;hTDP1 cells + 20 nM CPT, ATP luminescence, 48 h; 12% of 420,000 active; Potency, µM (doses to about 46.2 µM), inactives show at the top dose activity change, negative = growth inhibition, actives largely listed as inhibitors; note: nearly all actives have a fitted effect of over 55% in size
#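 Chicken DT40 Tdp1-/- cells stably complemented with human TDP1 were seeded at 400 cells/well in medium containing 20 nM camptothecin, exposed to pin-transferred compounds, and grown at 37 °C for at least 48 hr. Viability was read as ATP luminescence.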
# TDP1 block – inhibitors of human tyrosyl-DNA phosphodiesterase TDP1 | Q9NUW8 | recombinant TDP1, AlphaScreen DNA substrate cleavage | Potency, µM (doses to about 130 µM), without a hit: at the top dose activity change, negative = inhibition, actives largely listed as inhibitors | 0.28% of 350,000 active | AID 485290; note: nearly all actives have a fitted effect of over 40% in size
# Target sequence (Q9NUW8 whole entry, looked up): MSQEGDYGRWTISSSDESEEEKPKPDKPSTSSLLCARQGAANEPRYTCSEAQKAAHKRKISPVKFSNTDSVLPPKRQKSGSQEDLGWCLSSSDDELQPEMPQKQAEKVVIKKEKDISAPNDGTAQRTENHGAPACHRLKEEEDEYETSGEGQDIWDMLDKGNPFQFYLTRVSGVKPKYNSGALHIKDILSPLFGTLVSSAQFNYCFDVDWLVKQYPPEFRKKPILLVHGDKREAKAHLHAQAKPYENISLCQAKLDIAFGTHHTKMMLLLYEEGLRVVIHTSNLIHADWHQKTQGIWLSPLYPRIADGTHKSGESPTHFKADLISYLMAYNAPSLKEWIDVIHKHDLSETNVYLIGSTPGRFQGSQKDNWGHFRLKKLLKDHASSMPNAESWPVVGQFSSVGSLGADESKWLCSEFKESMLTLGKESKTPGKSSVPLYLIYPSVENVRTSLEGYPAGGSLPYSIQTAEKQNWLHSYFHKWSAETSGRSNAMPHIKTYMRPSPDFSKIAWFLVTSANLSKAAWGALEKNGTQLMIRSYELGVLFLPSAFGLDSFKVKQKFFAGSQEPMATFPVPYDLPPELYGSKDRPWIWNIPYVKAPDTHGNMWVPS
#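 AlphaScreen read-out: signal falls as enzyme removes the 3' tyrosine-FITC from a 5'-biotinylated DNA oligo (15 nM, 5 min, RT). Enzyme was E. coli-made recombinant Tdp1 at 1 nM, exposed to compound for 15 min beforehand; beads 10 ug/ml, 10 min.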
# * hit, by the source's call; ? = inconclusive; . = not tested or not shown; [ ] = remark or other dose. Most compounds without a hit are left out; they make up all but 19% or so of the library. Calls come from the whole dose curve; as a rule, active = well fitted curve in the direction sought with a large enough effect; inconclusive = small, poorly fitted or top-dose-only effect, or another doubt; inactive = no such curve, though single readings can be large; an effect the other way counts as inactive or inconclusive. % is set by controls: 0 for no effect and ±100 for the full control effect; potency is the fitted concentration of half-maximal effect.
SMILES,Gal4-VP16 FLuc,TDP1 cell noCPT,RORgamma inh,DT40 TDP1 CPT,TDP1 block
COc1ccc(NC(=O)c2c(NC(=O)CNCc3ccco3)sc3c2CCC3)cc1,?,-18.7%,-72.6%,-16.6%,0.0%
CCCCn1c(N)c(N(CC)C(=O)CCNC(=O)c2ccc(Cl)cc2)c(=O)[nH]c1=O,.,-7.4%,.,-6.9%,0.4%
COCCNC(=O)c1onc(CSc2cc(C)cc(C)c2)c1C(=O)O,-7.0%,0.6%,-8.9%,4.7%,4.1%
c1cncc(CNc2ncnc3ccc(-c4ccoc4)cc23)c1,1.4%,?,21.9%,10.3µM*,2.2%
C=CCOc1ccccc1C(=O)/C=C1/C(=O)Nc2ccccc21,12.6µM*,2.91µM*,5.62µM*,5.8µM*,.
Cc1ccc(C(C)(C)C)cc1S(=O)(=O)Nc1cccc(C(=O)N2CCN(c3ccccn3)CC2)c1,.,16.4µM*,.,29.1µM*,.
Cc1cccc(C(=O)NC(C)c2ccc(-n3ccnc3)cc2)c1C (stereo not given),.,13.7%,.,-14.8%,.
CCCCOCCCNC(=O)C[C@@H]1C[C@@]2(C(=O)OCC)CCCC=C2N(Cc2cccc3ccccc23)C1=O,.,13µM*,.,18.4µM*,.
Nc1nncn1C(=O)c1ccccc1Cl,0.5%,3.5%,-14.7%,-9.2%,4.1%
COc1ccc(/C=C(\NC(=O)c2ccccc2)C(=O)NCCC(=O)O)cc1,-1.0%,-8.8%,0.0%,16.6%,-5.9%
CCN1CCOC(CC(=O)Nc2cccc([N+](=O)[O-])c2)C1=O (stereo not given),7.0%,?,?,?,.
COc1ccccc1C1C=C(c2ccc(F)cc2)Nc2nc(-c3ccc(Cl)cc3)nn21 (stereo not given),.,16.4µM*,.,20.6µM*,.
COc1cc(SC#N)ccc1N=Cc1c(C)[nH]n(-c2ccc(Cl)cc2)c1=O,5.62µM*,3.66µM*,5.62µM*,2.59µM*,2.2%
Cc1ccc(S(=O)(=O)c2nc(S(=O)(=O)c3ccc(C)cc3)c(NCc3ccco3)s2)cc1,-4.7%,-9.6%,13.8%,-13.3%,3.8%
O=C(O)c1ccccc1-n1cccc1C(=O)O,1.1%,11.5%,-3.7%,2.3%,?
O=C(/C=C/c1ccccc1)c1ccccn1,?,16.4µM*,-35.6%,23.1µM*,-13.7%
O=C1NC(c2cccs2)Nc2ccccc21 (stereo not given),16.4%,8.2µM*,27.3%,5.17µM*,-1.1%
Cc1cc(C(=O)NCCC(c2ccccc2)c2ccccc2)c(C)o1,11.8%,?,-28.9%,18.4µM*,7.5%
COc1ccc(-n2nc(C(=O)NCC(=O)N3CCN(c4ccccc4F)CC3)c3ccccc3c2=O)cc1OC,2.4%,13µM*,-6.8%,?,.
O=C(NCCCN1CCOCC1)C(=O)NCC1OCCCN1S(=O)(=O)c1cc(F)ccc1F (stereo not given),1.4%,-9.1%,6.4%,-3.5%,3.6%
Cc1occc1C(=O)N(C)Cc1nc(-c2ccc(Cl)cc2)no1,0.7%,20.6µM*,14.9%,25.9µM*,.
CN(C)c1ccc(CNc2ncnc3sccc23)cc1,7.08µM*,2.06µM*,?,4.11µM*,10.7%
CC(=O)OC1CC2C(C)(C)C(O)CC[C@@]2(C)C2CC[C@@]3(C)C(c4ccoc4)OC(=O)C4O[C@@]43[C@]12C (stereo not given in full),-28.6%,18.4µM*,-20.4%,?,18.8%[56.1 µM]
O=C1c2ccccc2C(=O)N1/N=C/c1ccc(O)c(O)c1,-8.4%,-19.6%,-23.1%,-26.4%,-10.1%
COc1ccc(CC(=O)N/N=C/c2sccc2C)cc1,?,-15.1%,4.5%,0.3%,.
Cc1ccc2nc(-c3ccc(N4C(=N)SC5CS(=O)(=O)CC54)cc3)sc2c1 (stereo not given),?,?,?,?,-5.5%
O=[N+]([O-])c1cccc(N=NN(CCO)c2cccc([N+](=O)[O-])c2)c1,3.9%,?,-6.8%,-20.7%,7.0%
C(=N\N1CCN(Cc2ccccc2)CC1)/c1cccnc1,-2.4%,-0.3%,35.4%,-17.2%,-1.2%

# Screening results from PubChem.
